PubChem BioAssay (NCI)
The panel holds about 83,000 compounds, 20% with a hit somewhere; the sample as a whole holds those more often.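 Interpretation: 100, growth as untreated; towards 0, rising growth inhibition; 0, no net growth; 0 to -100, cell death. Compounds scoring below 10 were considered active.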 Values without a mark were called inactive. Calls of active or inactive are those of the source.

Columns and labels:
Assay in all cases: NCI-60 one-dose screen, 48 h (100 = growth as untreated, 0 = no growth, -100 = all killed)
Details in all cases: 10 µM unless noted
DU-145 prostate = tested on: DU-145 prostate
K-562 leukemia = tested on: K-562 leukemia
MALME-3M melanoma = tested on: MALME-3M melanoma
MDA-MB-231 breast = tested on: MDA-MB-231 breast
RXF 393 renal = tested on: RXF 393 renal
SF-268 CNS = tested on: SF-268 CNS
SF-295 CNS = tested on: SF-295 CNS
SF-539 CNS = tested on: SF-539 CNS
UACC-257 melanoma = tested on: UACC-257 melanoma
M14 melanoma = tested on: M14 melanoma

Structure (SMILES) | growth (DU-145 prostate) | growth (K-562 leukemia) | growth (MALME-3M melanoma) | growth (MDA-MB-231 breast) | growth (RXF 393 renal) | growth (SF-268 CNS) | growth (SF-295 CNS) | growth (SF-539 CNS) | growth (UACC-257 melanoma) | growth (M14 melanoma)
O=c1c2c(c3ccccc3n1-c1ccccc1)NC(=S)NC2c1ccccc1 (stereo not given) | 115% | 101% | 112% | 84.7% | 117% | 104% | 121% | 94.8% | 108% | 98.8%
COc1ccc2c(c1)cn1c3ccc(O)cc3[nH]c(=O)c21 | 15.4% | -5.1% (active) | 62.5% | 25.5% | -3.01% (active) | 16.9% | 22.5% | -4.58% (active) | 51.4% | 14.7%
CCCCCCCCCCN1CC2CCCCC2C1 (stereo not given) | 69% | 24.4% | 108% | 34.1% | 77.7% | 72.2% | 85.1% | 85.1% | 87.2% | 73.3%
N=C(N)c1ccc(-c2ccc(-c3cc(Cl)cc(Cl)c3)s2)cc1 | -89.8% (active) | -55.1% (active) | -74.4% (active) | -78.4% (active) | -90.2% (active) | -66.1% (active) | -87.3% (active) | -92.7% (active) | -44% (active) | -85.3% (active)
COC(=O)[C@@H]1[C@H](O)[C@H](C)[C@H](O)[C@H](C)/C=C\C=C(C)C(=O)Nc2c(C)c(OC(C)=O)c3c(c2O)C(=O)C(C)=C2OCOC(=C23)C(C)=C[C@@](C)(O)[C@H](O)[C@@H](C)[C@H]1OC(C)=O | 144% | 145% | 131% | 125% | 106% | 108% | 118% | 101% | 106% | 107%
COc1ccc(Oc2[nH]n(C3=Nc4ccccc4Sc4ccccc43)c(=O)c2C#N)cc1 | 104% | 125% | 169% | 95.6% | 94.2% | 88.3% | 99.2% | 96.7% | 104% | 104%
COc1ccc(/C=N/c2cc(C(C)(C)C)nn2-c2ccccc2)cc1 | 113% | 92.2% | 121% | 99.7% | 126% | 101% | 96.6% | 92.5% | 96.8% | 115%
CCOC(=O)c1c(C)oc2ncnc(Nc3ccc(NC(=O)Nc4ccc(CC)cc4)cc3)c12 | 103% | 98% | 101% | 94.7% | 98.3% | 103% | 109% | 89.4% | 111% | 99.9%
CC(=O)NNC(=O)c1sc(NC(C)=O)nc1C | 113% | 61.4% | 168% | 100% | 112% | 93.2% | 106% | 97.8% | 105% | 115%
Oc1ccc(CN(Cc2ccc(C(F)(F)F)cc2)Cc2ccc(O)c3ncccc23)c2cccnc12 | 24.1% | 8.17% (active) | 23.7% | 48.4% | 11.2% | 25.6% | 6.95% (active) | 15.2% | -27.7% (active) | 3.46% (active)
CC(=O)N(N=O)c1ccc([N+](=O)[O-])cc1Cl | 82.2% | 49.5% | 58.9% | 58.9% | 83.9% | 78.5% | 66.9% | 72.7% | 45.4% | 64.6%
COC(=O)C(Cc1cnc[nH]1)N1CC(=O)N2[C@@H](c3ccccc3)SC[C@H]2C1=O (stereo not given in full) | 117% | 106% | 108% | 116% | 193% | 104% | 93.5% | 105% | 96.7% | 101%
C/C(=N\Nc1ccc(Cl)cn1)c1ccc2ccccc2n1 | 19.9% | 5.97% (active) | 10.6% | 31.5% | 30.5% | 10.3% | 2.94% (active) | 3.44% (active) | -19.9% (active) | 0.159% (active)
O=Nc1ccc(O)c2ccccc12 | 56.7% | 12.1% | -58.5% (active) | 52.5% | 10.9% | 10.5% | 62.9% | 0.651% (active) | -68.5% (active) | -10.8% (active)
O=C(Nc1cccc2[nH]c(C(F)(F)F)nc12)c1ccc(F)cc1 | 88.3% | 24.8% | 74% | 83.7% | 88% | 86.1% | 86.6% | 80% | 89.7% | 92%
Cc1nc2ccccc2c(=O)n1-c1cccc(OCc2cn(-c3cccc(O)c3)nn2)c1 | 100% | 88.2% | 104% | 78.3% | 105% | 88.4% | 93.8% | 100% | 94.9% | 94.4%
CCOC(=O)c1c2c(cn1Cc1ccccc1)-c1oncc1CC2 | 107% | 101% | 114% | 90.6% | 93.3% | 83.6% | 98.5% | 86% | 112% | 111%
CC(O)c1cc[cH-]c1.[Fe+2].c1cc[cH-]c1 (stereo not given) | 108% | 102% | 102% | 110% | 95.6% | 108% | 98.8% | 97% | 96.9% | 95.6%
O=C(Nc1ccc(-n2cc(-c3ccncc3)c(-c3ccc(Cl)c(O)c3)n2)cc1)Nc1cc(C(F)(F)F)cc(C(F)(F)F)c1 | 36.4% | 17.6% | 12% | 21.5% | -11.2% (active) | 25.9% | -5.6% (active) | 30.3% | 8.73% (active) | 6.9% (active)
CCN(CC)CCCC(C)Nc1c(C)cnc2cc(Cl)c(C)cc12 (stereo not given) | 91.7% | 3.57% (active) | 110% | 73.5% | 69.3% | 87.6% | 84.8% | 72.3% | 112% | 7.11% (active)
CCOc1ccc(N(C)c2ccc(/C=C/C3=[N+](C)c4ccccc4C3(C)C)cc2)cc1 | -3.68% (active) | 8.09% (active) | -73.8% (active) | -56.2% (active) | 35.8% | -78.9% (active) | -2.2% (active) | 30.5% | -16.4% (active) | 6.52% (active)
CC(=O)NCCN | 116% | 101% | 100% | 101% | 90.1% | 108% | 101% | 94.9% | 86.9% | 108%
CCOC(=O)CSSCC(=O)OCC | 106% | 101% | 112% | 107% | 128% | 104% | 100% | 95.9% | 94.1% | 119%
COc1cccc(CNC(=O)c2cccc(C3CC(=O)c4c(cc(OC)c(OC)c4OC)O3)c2)c1 (stereo not given) | 101% | 10.7% | 71.3% | 76.8% | 84.3% | 78.7% | 84.1% | 35.4% | 67.8% | 41%
O=C(NC1CCN(Cc2ccccc2)CC1)c1cc(-c2cccnc2)nc2ccc(Cl)cc12 | 87.5% | 2.45% (active) | 74% | 58.8% | 82.1% | 100% | 67.6% | 63.9% | 83.2% | 77.9%
